Largest response in the series, negative = inhibition and Potency data for 90 compounds are collected here from PubChem BioAssay AID1490 (National Center for Advancing Translational Sciences (NCATS), 2009).

Among all 310,000 compounds or so, about 11,000 (3.5%) were called active. Inconclusive results (about 4%) are left out. The sample holds actives, similar compounds and a random draw of the others, so the mix is not that of the screen. A number with no mark means an inactive call. Calls follow the shape of the dose curve; as a rule, active = well fitted inhibition curve with a large enough effect; inconclusive = small, poorly fitted or top-dose-only effect, or another doubt; inactive = no such curve, though single readings can be large or run the other way. Non-standard residues stand in square brackets, D forms with d. Residues, ends and D or L forms follow the SMILES beside them. Groups on a side chain read outwards from the residue. *: point of attachment. X1 = CCC(C)C(N)C1=NC(C(=O)*)CS1; Orn = NCCC[CH](N)C(=O)O
Potency is read from the fitted curve at half-maximal effect.

The test deals with 4'-phosphopantetheinyl transferase ffp (Bacillus subtilis) (UniProt Q9F4F7). The test can be described thus: qHTS Assay for Inhibitors of Bacillus subtilis Sfp phosphopantetheinyl transferase (PPTase).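 Also: the enzyme is Sfp with the accession as filed and its product quenches rhodamine fluorescence.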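 As to Largest response in the series, negative = inhibition: 0% = enzyme reaction without inhibitor and -100% = no enzyme wells.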 The settings on record: Biochemical Sfp PPTase activity. The method in brief: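 Reaction rates are the 30-min fluorescence difference (ex 525, em 598 nm) in wells containing 15 nM Sfp, 5 uM rhodamine-CoA and 12.5 uM BHQ-2-YbbR at pH 7.6 with 10 mM MgCl2.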
Take `O=C(NCCCn1ccnc1)C1CCCN(S(=O)(=O)c2cc(Cl)ccc2Cl)C1` (stereo not given): the largest response in the series, negative = inhibition is 16.2%. Still for that read-out and setting: as for `CCn1c(SCc2cccc(C(=O)O)c2)nnc1-c1ccc(Cl)cc1`, the figure is 1.11%; as for `Cc1ccc(N2CCN(C(=O)c3cccs3)CC2)c(C)c1`, -4.64%. Regarding `Cc1ccc(NS(=O)(=O)c2ccc(N/N=C/c3ccccc3OCC(=O)O)c([N+](=O)[O-])c2)c(C)c1`, the Potency was 79.4 µM (active).

As to `COc1ccc(OCc2n[nH]c(=S)n2N)cc1`, the largest response in the series, negative = inhibition is -87.4%. The same measure, in the same setting: as for `CC(C)N1CCc2c(sc(NC(=O)Cc3ccccc3)c2C#N)C1`, the figure is 11.3%. Take `CCOc1ccc(C(=O)Nc2ccc(CN3CCOCC3)cc2)cc1Cl`: the largest response in the series, negative = inhibition was 8.41%. Same read-out and setting: as for `O=C(CN(Cc1ccc(Br)cc1)S(=O)(=O)c1ccccc1)NCc1ccncc1`, the figure is -4.2%; as for `c1ccc(-c2cc(-c3nnc4sc(-c5ccccn5)nn34)[nH]n2)cc1`, 0.622%. Still for that read-out and setting: next, `CCN(CC)C(=O)CN(c1cccc([N+](=O)[O-])c1)S(=O)(=O)c1ccccc1`: 19.8%. The same measure, in the same setting: next, `CCCOC1CCCN(C(=O)c2cc(COc3cncc(Cl)c3)on2)C1` (stereo not given): -1.29%. For the compound `COC(=O)c1cc(OCC(=O)NC2CCCc3ccccc32)cc(C(=O)OC)c1` (stereo not given), the largest response in the series, negative = inhibition was -18.9%. On the same count and under the same terms, as for `O=C(Nc1ccc(O)cc1)c1ccccc1O`, the figure is -1.36%; as for `Cc1ccc(S(=O)(=O)NCc2ccc(C(=O)NC3CCC(C)CC3)cc2)cc1` (stereo not given), 17%. On the same count and under the same terms, next, `Cc1ccc(Nc2ccccc2N)cc1`: -23.1%; `O=C(C[n+]1cc(Br)cc2ccccc21)c1ccc(F)cc1`: 4.07%. As for `CC(CCO)Nc1nc2c([nH]1)c(=O)n(C)c(=O)n2C` (stereo not given), the largest response in the series, negative = inhibition is 11.2%. Consider `Nc1nonc1-n1nnc(C(=O)N/N=C\c2ccncc2)c1CN1CCCCC1`, for which the largest response in the series, negative = inhibition is 21.3%.

Turning to `CSc1nc2sc3c(c2c(=O)[nH]1)CCc1ccccc1-3`, the largest response in the series, negative = inhibition was 2.54%. Still for that read-out and setting: next, `COc1cccc(CNC(=O)CN(C)S(=O)(=O)c2ccc3c(c2)c(=O)n(C)c(=O)n3C)c1`: -4.3%; `Cn1cc[n+](C)c1COc1ccc(C=O)cc1`: 12%. With `COc1ccc(-c2cc3nc(C)c(CCC(=O)NC(C)CCc4ccco4)c(C)n3n2)c(OC)c1` (stereo not given), the Potency is 79.4 µM (active).

Turning to `CCOC(=O)c1cccc(NS(=O)(=O)c2c(C(=O)N3CCCCCC3)c(C)n(C)c2C)c1`, the largest response in the series, negative = inhibition is 2.36%. On the same count and under the same terms, as for `Cc1ccc(C)c(C(C)NC(=O)C2CCCO2)c1` (stereo not given), the figure is 24.3%.

`O=C(NN1C(=O)C2C3C=CC(O3)C2C1=O)c1ccccc1` (stereo not given): the Potency was 44.7 µM (active). As to `CCn1c(CNc2ccc(OC)cc2)nnc1SCC(=O)c1ccc(OC)cc1`, the Potency was 28.2 µM (active). On to `O=C(O)c1ccc2c(c1)C(=O)N(NC(=O)c1ccc(O)cc1)C2=O`, for which the largest response in the series, negative = inhibition is 1.07%. With `CCOC(=O)N1CCN(C(=O)C(=O)Nc2sc3c(c2C#N)CC(C)(C)OC3)CC1`, the largest response in the series, negative = inhibition is -14.6%.

As for `Nc1ccc2nc3c(=O)[nH]c(=S)[nH]c3nc2c1`, the Potency is 8.91 µM (active). In the case of `O=C(Nc1ccc(S(=O)(=O)N2CCOCC2)cc1)c1ccc2ncsc2c1`, the Potency was 50.1 µM (active). `O=Cc1c(Nc2ccccc2Cl)nc2ccccn2c1=O`: the Potency is 31.6 µM (active). On to `O=C(/C=C/c1cccc([N+](=O)[O-])c1)N1CCN(Cc2ccccc2)CC1`, for which the largest response in the series, negative = inhibition is 2.23%. For `Cc1nc([N+](=O)[O-])nn1C12CC3CC(CC(Br)(C3)C1)C2`, the Potency was 15.8 µM (active). Regarding `COc1ccc(CN2CCNC(=O)C2CC(=O)NCc2cn[nH]c2-c2ccccc2)c(F)c1` (stereo not given), the largest response in the series, negative = inhibition was 15.4%. Take `CSc1nnc(SCc2nc3sc(C(=O)O)c(C)c3c(=O)[nH]2)s1`: the Potency is 12.6 µM (active). In the case of `CCc1ccc(NC(=O)Cn2nnc(C(=O)NCc3ccc(OC)cc3)c2N)cc1`, the largest response in the series, negative = inhibition is 4.14%. Same read-out and setting: next, `N#Cc1cccc(NC(=O)CN2CCCCCC2)c1`: 7.01%. On the same count and under the same terms, as for `C[C@@H]1O[C@@H](OC[C@H]2O[C@@H](Oc3cc(O)c4c(c3)O[C@H](c3ccc(O)c(O)c3)CC4=O)[C@H](O)[C@@H](O)[C@@H]2O)[C@H](O)[C@H](O)[C@H]1O`, the figure is 2.86%. `Cc1cccc(NC(=O)NC2(C)CCS(=O)(=O)C2)c1` (stereo not given): the largest response in the series, negative = inhibition is 14.2%. As to `CCOC(=O)c1c(NC(=S)NC)sc2c1CCCC2`, the largest response in the series, negative = inhibition is 7.02%. As for `COc1cc(C(=O)NCc2cc3cc(Cl)ccc3n2C)cc(OC)c1OC`, the largest response in the series, negative = inhibition is 9.69%. Still for that read-out and setting: next, `CCOc1ccc(S(=O)(=O)N2CCC(C(=O)NCc3ccccn3)CC2)cc1Cl`: 5.52%. Turning to `CCn1c(=O)c(=O)[nH]c2c(=O)oc3ccc(S(=O)(=O)Nc4ccc(OC)cc4)cc3c21`, the largest response in the series, negative = inhibition was 5.45%. The same measure, in the same setting: next, `CCN1CCN(c2ccc(S(=O)(=O)N3CCCCC3)cc2NC(=O)Cc2c(Cl)cccc2Cl)CC1`: -8.91%. In the case of `COc1ccc(NC(=O)c2ccco2)cc1NC(=O)c1ccc(C#N)cc1F`, the largest response in the series, negative = inhibition was 6.39%. `N#Cc1nc(-c2ccc(OCc3ccccc3)cc2)oc1NCCCN1CCOCC1`: the Potency is 44.7 µM (active).

For `COc1cc(OC)c(C(=S)N2CCCC2)cc1OC`, the Potency was 20 µM (active).

`C/C(=N/NC(=O)c1ccn(C)n1)c1ccncc1`: the largest response in the series, negative = inhibition was 5.8%. Still for that read-out and setting: next, `CCc1ccc(OCC(=O)OC(C)C(=O)NC2CC2)cc1` (stereo not given): 6.01%. Still for that read-out and setting: next, `O=C(O)C1CCN(c2ccc([N+](=O)[O-])cc2[N+](=O)[O-])CC1`: 13.6%. Take `CCCCC(C(=O)NC(C)(C)C)N(Cc1ccccc1)C(=O)c1snc(C(N)=O)c1N` (stereo not given): the largest response in the series, negative = inhibition was 3.56%. The same measure, in the same setting: as for `CCC(C)C(N)C1=NC(C(=O)NC(CC(C)C)C(=O)NC(CCC(=O)O)C(=O)NC(C(=O)NCCCCC2NC(=O)C(CC(N)=O)NC(=O)C(CC(=O)O)NC(=O)C(Cc3cnc[nH]3)NC(=O)C(Cc3ccccc3)NC(=O)C(C(C)CC)NC(=O)C(CCCN)NC2=O)C(C)CC)CS1` (stereo not drawn) (cyclo(DNK([Ile-Glu-Leu-X1])[Orn]IFH); configuration not given here), the figure is -53.6%; as for `C=C1C(=O)C23C(O)C1CCC2[C@]12COC3(O)C(O)C1C(C)(C)CC[C@H]2O` (stereo not given in full), -81.1%; as for `COc1ccccc1NC(=O)CSc1nnc(CNC(=O)c2ccccc2F)o1`, 15.2%. Same read-out and setting: as for `Cc1ccc2nc3c(cc(C(=O)NCCc4ccccc4)c(=N)n3CC3CCCO3)c(=O)n2c1` (stereo not given), the figure is 21.3%. The same measure, in the same setting: as for `COc1ccccc1CCNC(=O)C1CCN(C(=O)/C=C/c2ccccc2)CC1`, the figure is -8.37%. Turning to `O=[N+]([O-])c1c(NCCO)cc(Sc2nc3ccccc3s2)c2nonc12`, the Potency is 6.31 µM (active). For `COc1ccc(/C=C(\C#N)c2c[nH]c3ccccc23)cc1`, the largest response in the series, negative = inhibition was 10.3%. On the same count and under the same terms, next, `Cc1ccc(NC(=O)c2csc3c2CCCC3)cc1`: -32.4%; `C=CCOc1ccc(/C=C2\SC(=S)N(CCC(=O)O)C2=O)cc1`: 6.13%.

As for `COc1ccc(C(=O)n2nc(C)c(Br)c2C)cc1OC`, the largest response in the series, negative = inhibition is 16.8%. On to `CC(=O)Nc1cccc(C(=O)Nc2nc(C)cs2)c1`, for which the largest response in the series, negative = inhibition is -6.97%. Same read-out and setting: next, `CCSc1nc2sc3c(c2c(=O)[nH]1)CC(C)(C)OC3`: 1.72%. Still for that read-out and setting: as for `COc1cc(=O)[nH]c(=O)n1C(=O)Cc1ccccc1`, the figure is 9.86%. Regarding `O=C(Oc1ccccc1Cl)c1ccc(N2CCOCC2)c([N+](=O)[O-])c1`, the largest response in the series, negative = inhibition is -20.5%. On the same count and under the same terms, next, `O=C(O)CC1=C(Nc2ccccc2)C(=O)N(c2ccccc2)C1c1ccc(Cl)cc1` (stereo not given): 18.5%. The same measure, in the same setting: as for `CC(C(=O)NC1CCCCC1)N1C(=O)c2cccc3cccc1c23` (stereo not given), the figure is 4.03%; as for `CCOC(=O)C1(Cc2ccccc2C)CCCN(C(=O)c2ccc(COC)o2)C1` (stereo not given), -22.7%.

As for `COc1ccc(C)cc1NC(=O)NCCCCc1ccccc1`, the largest response in the series, negative = inhibition was -4.5%. Still for that read-out and setting: next, `Cn1c(=O)c2c(nc(NCc3ccccc3)n2CC(N)=O)n(C)c1=O`: 10.1%; `CCOc1ccc(Cn2nnc(C(=O)NCc3ccccc3)c2N)cc1`: 9.87%. On the same count and under the same terms, next, `O=C(c1ccncc1)N1CCC2(CCN(Cc3cc(C(F)(F)F)cc(C(F)(F)F)c3)CC2)CC1`: 8.21%; `Cc1noc(C)c1-c1cc(NCc2cccnc2)ncn1`: -20.7%. On to `CCS(=O)(=O)c1cc([N+](=O)[O-])c(Sc2ccccc2N)s1`, for which the Potency is 3.98 µM (active).

For the compound `C[N+](C)(C)CCNC(=O)c1cc[n+](Cc2ccccc2)c(/C=N/O)c1`, the largest response in the series, negative = inhibition is 3.04%.

On to `COc1cc(NC(=O)CN2C(=O)NC(C)(c3ccc(OC(F)F)cc3)C2=O)cc(OC)c1OC` (stereo not given), for which the largest response in the series, negative = inhibition was 17.8%. Consider `CN(C)c1ccc(-c2nnc(-c3cccnc3)o2)cc1`, for which the largest response in the series, negative = inhibition is 7.75%. Take `CCC(c1nnnn1C1CCCC1)N1CCN(C(=O)c2ccco2)CC1` (stereo not given): the largest response in the series, negative = inhibition is 6.92%. As to `CCOc1ccc(N2C(=O)/C(=C/c3ccc(C)o3)N(C)C2=S)cc1`, the Potency is 3.98 µM (active). For the compound `CCn1cc(C(=O)N2CC(C)CC(C)C2)c(=O)c2cc(S(=O)(=O)N3CCCC3)ccc21` (stereo not given), the largest response in the series, negative = inhibition was 3.15%. Take `COc1ccc2c(c1)N(C)/C(=C1/SC(=S)N(NC(C)=O)C1=O)S2`: the largest response in the series, negative = inhibition is -12.7%.

Take `CCCNC(=O)CCc1c(C)nc2c(c(C)nn2-c2ccc(C)cc2)c1C`: the largest response in the series, negative = inhibition is 20.1%. As to `O=C(Nc1ccccc1Cl)/C(Cl)=C(\Cl)S(=O)c1ccccc1` (stereo not given), the Potency is 6.31 µM (active). Regarding `Cc1c(C(=O)NCCN(C)C)oc2ccc(S(=O)(=O)N3CCCC3)cc12`, the largest response in the series, negative = inhibition is 18.9%. Still for that read-out and setting: next, `O=C(CN1CCOCC1)Nc1cc(Cl)ccc1Cl`: 2.24%; `COCCNC(=O)C1CCN(C(=O)C2CC(=O)N(c3ccc(C)cc3)C2)CC1` (stereo not given): 10.9%; `CC(=O)N1CCOc2ccc(S(=O)(=O)N3CCC(C(=O)Nc4ccccc4F)CC3)cc21`: 2.67%.

On to `CCCCS(=O)(=O)N1C2=NC(C(=O)OC)=C(C(=O)OC)[C@@H]3N(Cc4ccccc4)c4ccccc4[C@]23C[C@H]1C(=O)OC`, for which the largest response in the series, negative = inhibition is -16%.

For the compound `O=C1NC(c2ccncc2)Nc2sc3c(c21)CCCC3` (stereo not given), the Potency was 35.5 µM (active). Consider `COC(=O)COc1ccc2c(c1C)O/C(=C\c1ccco1)C2=O`, for which the Potency is 50.1 µM (active).
